According to the supplement of paper PMC10849652:
The full data set covers some 7,900 targets. This sample favours those with a hit. About 0.6% of all pairs of compound and target were hits. Unmarked numbers belong to inactive results.

Tests used:
Assay in all cases: log2 fold change, soluble protein after heating vs DMSO (PISA); higher = thermal stabilisation; K562 cells, 10 uM, 30 min; active = over 0.2 and 3.5 SD of the protein, either way, in both replicates (recomputed)
[1] = compound: CC1=C(C=C(C=C1)NC(=O)C2=CC(=CC=C2)C(C)(C)C#N)NC3=CC4=C(C=C3)N=CN(C4=O)C
How it was run: (§1)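 Quantification of soluble protein used TMTpro 16plex LC-MS/MS, with channel sums equalised. Samples were the supernatant after 21,000xg for 90 min of pooled aliquots from K562 cells (2×10^6 cells/mL) treated with 10 μM compound for 30 min, heated for 3 min over 48°C-58°C, and extracted in PBS with 0.5% NP-40 at 4°C. Values, from duplicates, describe thermal stability against control samples on a log2 fold-change scale.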

[2] = compound: CC1=C(C=C(C=C1)NC(=O)C2=CC(=CC=C2)N(C)C)NC(=O)C3=CC=C(C=C3)O
How it was run: as §1

[3] = compound: CC1=CC=C(C=C1)SC2=C3C=C(SC3=CN=C2)C(=O)N
How it was run: as §1

[4] = compound: CC1=NC(=CC=C1)C2=C(N=C(N2)C(C)(C)C)C3=CC4=NC=CN=C4C=C3
How it was run: as §1

[5] = compound: CCCCN(Cc1ccc(C(=O)NO)cc1)C(=O)Nc1ccccc1 [Nexturastat A]
How it was run: as §1

[6] = compound: CCCS(=O)(=O)Nc1ccc(F)c(C(=O)c2c[nH]c3ncc(-c4ccc(Cl)cc4)cc23)c1F [vemurafenib]
How it was run: as §1

[7] = compound: CCCS(=O)(=O)Nc1ccc(F)c(C(=O)c2c[nH]c3ncc(Cl)cc23)c1F
How it was run: as §1

[8] = compound: CCCc1cc(C)[nH]c(=O)c1CNC(=O)c1cc(-c2ccnc(N3CCN(C)CC3)c2)cc2c1cnn2C(C)C
How it was run: as §1

[9] = compound: CCN(CC)Cc1ccc2cc(COC(=O)Nc3ccc(C(=O)NO)cc3)ccc2c1 [givinostat]
How it was run: as §1

[10] = compound: CCN(CCCOc1ccc2c(Nc3cc(CC(=O)Nc4cccc(F)c4)[nH]n3)ncnc2c1)CCOP(=O)(O)O [barasertib]
How it was run: as §1

[11] = compound: CC[C@@H]1C(=O)N(C)c2cnc(Nc3ccc(C(=O)NC4CCN(C)CC4)cc3OC)nc2N1C1CCCC1
How it was run: as §1

[12] = compound: CC[C@@H]1C(=O)N(C)c2cnc(Nc3ccc(C(=O)N[C@H]4CC[C@H](N5CCN(CC6CC6)CC5)CC4)cc3OC)nc2N1C(C)C [volasertib]
How it was run: as §1

[13] = compound: CC[C@H](C)N1C=C(C2=C(C=C(C=C21)C3=CN=C(C=C3)N4CCNCC4)C(=O)NCC5=C(C=C(NC5=O)C)C)C
How it was run: as §1

[14] = compound: CC[C@H](C)[C@@H](C(=O)N[C@@H]([C@@H](C)O)C(=O)N[C@@H](CC(C)C)C(=O)[C@]1(CO1)C)NC(=O)[C@H]([C@@H](C)CC)N(C)C(=O)C [epoxomicin]
How it was run: as §1

[15] = compound: CCn1c(C(=O)N(C2CC2)C2CC2)cc2c3c(ncn3C)c(Nc3cc(C)n(C)n3)nc21
How it was run: as §1

[16] = compound: CCn1cc(-c2ccnc3[nH]c(-c4cccc(CN(C)C)c4)cc23)c(-c2ccc(NC(=O)N(C)C)cc2)n1
How it was run: as §1

[17] = compound: CN(C)CC(=O)Nc1ccc2[nH]c(=O)c3ccccc3c2c1
How it was run: as §1

[18] = compound: CN(CCOC1=CC=C(C=C1)C[C@H]2C(=O)NC(=O)S2)C3=CC=CC=N3 (racemic) [rosiglitazone]
How it was run: as §1

[19] = compound: CN1C2=C(C3=C1C(=O)N(N=C3)CC4=CC(=CC=C4)N)SC(=C2)S(=O)C
How it was run: as §1

[20] = compound: CN1CCC(CNc2ccc3ncc(-c4cccc(OC(F)(F)F)c4)n3n2)CC1
How it was run: as §1

UniProt Q5XKP0, sequence (Q5XKP0 whole entry, looked up): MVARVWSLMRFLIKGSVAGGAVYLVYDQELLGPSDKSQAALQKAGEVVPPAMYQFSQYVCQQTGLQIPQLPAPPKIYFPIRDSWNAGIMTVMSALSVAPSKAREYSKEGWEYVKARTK
UniProt Q6UWB1, sequence (Q6UWB1 whole entry, looked up): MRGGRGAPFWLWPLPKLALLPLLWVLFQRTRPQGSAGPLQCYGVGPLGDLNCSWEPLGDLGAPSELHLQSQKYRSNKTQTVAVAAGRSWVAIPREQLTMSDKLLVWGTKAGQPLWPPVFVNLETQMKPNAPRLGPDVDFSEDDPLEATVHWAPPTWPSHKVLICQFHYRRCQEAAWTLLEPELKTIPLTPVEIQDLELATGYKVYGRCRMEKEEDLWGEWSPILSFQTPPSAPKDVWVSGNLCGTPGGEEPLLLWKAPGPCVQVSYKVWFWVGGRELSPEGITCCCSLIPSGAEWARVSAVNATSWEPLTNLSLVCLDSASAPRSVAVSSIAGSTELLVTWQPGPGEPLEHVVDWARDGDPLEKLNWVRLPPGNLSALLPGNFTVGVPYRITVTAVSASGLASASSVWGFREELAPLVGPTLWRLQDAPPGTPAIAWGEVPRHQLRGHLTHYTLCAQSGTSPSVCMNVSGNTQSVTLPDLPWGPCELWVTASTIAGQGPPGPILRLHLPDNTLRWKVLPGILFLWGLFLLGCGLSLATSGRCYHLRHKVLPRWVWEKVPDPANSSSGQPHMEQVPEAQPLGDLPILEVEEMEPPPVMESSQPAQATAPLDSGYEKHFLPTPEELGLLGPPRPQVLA
UniProt Q71RC2, sequence (Q71RC2 whole entry, looked up): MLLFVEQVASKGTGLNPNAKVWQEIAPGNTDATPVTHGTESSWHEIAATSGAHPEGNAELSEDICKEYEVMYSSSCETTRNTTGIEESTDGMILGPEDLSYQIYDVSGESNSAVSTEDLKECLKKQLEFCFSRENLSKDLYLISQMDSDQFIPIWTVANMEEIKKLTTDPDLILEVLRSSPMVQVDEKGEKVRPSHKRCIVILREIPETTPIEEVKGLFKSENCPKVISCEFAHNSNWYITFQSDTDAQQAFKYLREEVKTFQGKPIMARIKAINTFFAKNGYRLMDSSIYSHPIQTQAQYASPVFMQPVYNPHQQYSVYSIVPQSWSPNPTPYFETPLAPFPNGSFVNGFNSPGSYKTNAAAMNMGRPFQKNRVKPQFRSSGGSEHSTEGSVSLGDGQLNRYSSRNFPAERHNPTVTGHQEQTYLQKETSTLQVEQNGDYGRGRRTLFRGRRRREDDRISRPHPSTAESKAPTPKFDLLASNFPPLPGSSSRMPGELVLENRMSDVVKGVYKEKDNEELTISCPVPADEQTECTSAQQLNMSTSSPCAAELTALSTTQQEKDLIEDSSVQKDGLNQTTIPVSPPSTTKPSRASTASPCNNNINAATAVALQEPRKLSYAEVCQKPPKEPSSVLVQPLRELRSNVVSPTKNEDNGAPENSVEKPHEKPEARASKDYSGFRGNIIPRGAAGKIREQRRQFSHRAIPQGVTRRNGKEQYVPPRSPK
UniProt O60333, sequence (O60333 whole entry, looked up): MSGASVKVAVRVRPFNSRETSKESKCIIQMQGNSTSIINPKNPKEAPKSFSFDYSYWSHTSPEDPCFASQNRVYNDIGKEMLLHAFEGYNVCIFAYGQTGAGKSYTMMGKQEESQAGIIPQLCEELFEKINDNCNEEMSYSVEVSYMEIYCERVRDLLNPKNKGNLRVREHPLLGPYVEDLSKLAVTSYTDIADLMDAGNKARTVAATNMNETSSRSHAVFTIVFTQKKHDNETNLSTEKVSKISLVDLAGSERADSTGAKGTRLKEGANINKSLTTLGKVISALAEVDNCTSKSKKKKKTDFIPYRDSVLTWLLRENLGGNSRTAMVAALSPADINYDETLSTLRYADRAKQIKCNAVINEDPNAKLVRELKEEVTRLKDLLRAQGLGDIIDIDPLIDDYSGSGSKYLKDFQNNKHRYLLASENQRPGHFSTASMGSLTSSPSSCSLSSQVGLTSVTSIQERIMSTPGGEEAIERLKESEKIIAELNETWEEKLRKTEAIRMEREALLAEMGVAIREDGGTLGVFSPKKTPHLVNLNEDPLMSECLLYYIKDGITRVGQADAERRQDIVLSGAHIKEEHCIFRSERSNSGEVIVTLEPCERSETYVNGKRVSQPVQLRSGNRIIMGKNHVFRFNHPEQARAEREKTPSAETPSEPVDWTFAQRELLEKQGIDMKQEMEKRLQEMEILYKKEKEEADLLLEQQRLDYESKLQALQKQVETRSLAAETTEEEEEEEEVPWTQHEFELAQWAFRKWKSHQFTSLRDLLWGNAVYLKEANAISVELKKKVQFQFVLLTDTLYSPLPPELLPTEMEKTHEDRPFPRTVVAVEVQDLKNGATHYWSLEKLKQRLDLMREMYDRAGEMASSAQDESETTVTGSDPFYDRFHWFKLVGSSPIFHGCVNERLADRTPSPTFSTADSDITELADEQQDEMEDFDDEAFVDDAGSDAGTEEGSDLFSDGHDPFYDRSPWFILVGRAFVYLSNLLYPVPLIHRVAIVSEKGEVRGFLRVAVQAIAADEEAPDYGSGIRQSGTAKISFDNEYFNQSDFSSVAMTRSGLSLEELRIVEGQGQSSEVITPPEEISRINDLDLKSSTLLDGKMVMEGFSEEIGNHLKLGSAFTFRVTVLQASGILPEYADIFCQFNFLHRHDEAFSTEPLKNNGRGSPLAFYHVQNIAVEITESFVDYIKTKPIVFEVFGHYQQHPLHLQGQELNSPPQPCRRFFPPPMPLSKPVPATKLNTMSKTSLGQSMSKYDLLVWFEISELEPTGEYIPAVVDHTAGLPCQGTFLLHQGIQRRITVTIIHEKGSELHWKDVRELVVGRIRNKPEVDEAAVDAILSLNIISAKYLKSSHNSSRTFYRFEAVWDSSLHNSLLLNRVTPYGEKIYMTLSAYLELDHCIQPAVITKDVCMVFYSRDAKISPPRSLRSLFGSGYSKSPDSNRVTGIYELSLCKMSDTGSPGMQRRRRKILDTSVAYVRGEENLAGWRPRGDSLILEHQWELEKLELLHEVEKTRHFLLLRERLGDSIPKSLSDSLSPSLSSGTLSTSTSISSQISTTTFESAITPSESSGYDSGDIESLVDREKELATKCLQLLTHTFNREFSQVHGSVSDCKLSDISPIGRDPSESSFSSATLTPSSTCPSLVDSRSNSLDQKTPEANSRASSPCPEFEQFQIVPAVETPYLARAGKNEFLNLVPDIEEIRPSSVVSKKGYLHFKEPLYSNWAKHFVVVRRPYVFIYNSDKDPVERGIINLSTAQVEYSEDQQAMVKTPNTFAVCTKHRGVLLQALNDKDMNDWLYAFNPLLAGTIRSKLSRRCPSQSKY
UniProt Q9BRT3, sequence (Q9BRT3 whole entry, looked up): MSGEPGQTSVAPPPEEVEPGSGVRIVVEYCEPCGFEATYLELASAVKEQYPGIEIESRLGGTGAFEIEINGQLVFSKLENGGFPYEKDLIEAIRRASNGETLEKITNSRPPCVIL
UniProt Q14145, sequence (Q14145 whole entry, looked up): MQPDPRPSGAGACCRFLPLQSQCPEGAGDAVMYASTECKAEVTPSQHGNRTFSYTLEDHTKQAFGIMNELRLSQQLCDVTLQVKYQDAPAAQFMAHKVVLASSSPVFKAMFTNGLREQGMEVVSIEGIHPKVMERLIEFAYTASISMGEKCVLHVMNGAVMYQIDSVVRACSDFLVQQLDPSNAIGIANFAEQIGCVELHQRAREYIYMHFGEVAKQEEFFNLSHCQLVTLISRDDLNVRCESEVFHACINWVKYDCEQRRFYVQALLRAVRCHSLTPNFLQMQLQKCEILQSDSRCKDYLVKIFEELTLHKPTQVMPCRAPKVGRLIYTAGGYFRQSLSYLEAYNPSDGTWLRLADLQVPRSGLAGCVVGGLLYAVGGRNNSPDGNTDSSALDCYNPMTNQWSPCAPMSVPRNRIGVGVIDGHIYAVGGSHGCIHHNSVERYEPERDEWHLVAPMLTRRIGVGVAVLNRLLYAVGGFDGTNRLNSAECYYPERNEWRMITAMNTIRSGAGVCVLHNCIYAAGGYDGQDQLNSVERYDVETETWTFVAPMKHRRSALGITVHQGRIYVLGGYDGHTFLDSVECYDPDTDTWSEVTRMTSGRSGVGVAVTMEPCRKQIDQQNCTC
UniProt O43318, sequence (O43318 whole entry, looked up): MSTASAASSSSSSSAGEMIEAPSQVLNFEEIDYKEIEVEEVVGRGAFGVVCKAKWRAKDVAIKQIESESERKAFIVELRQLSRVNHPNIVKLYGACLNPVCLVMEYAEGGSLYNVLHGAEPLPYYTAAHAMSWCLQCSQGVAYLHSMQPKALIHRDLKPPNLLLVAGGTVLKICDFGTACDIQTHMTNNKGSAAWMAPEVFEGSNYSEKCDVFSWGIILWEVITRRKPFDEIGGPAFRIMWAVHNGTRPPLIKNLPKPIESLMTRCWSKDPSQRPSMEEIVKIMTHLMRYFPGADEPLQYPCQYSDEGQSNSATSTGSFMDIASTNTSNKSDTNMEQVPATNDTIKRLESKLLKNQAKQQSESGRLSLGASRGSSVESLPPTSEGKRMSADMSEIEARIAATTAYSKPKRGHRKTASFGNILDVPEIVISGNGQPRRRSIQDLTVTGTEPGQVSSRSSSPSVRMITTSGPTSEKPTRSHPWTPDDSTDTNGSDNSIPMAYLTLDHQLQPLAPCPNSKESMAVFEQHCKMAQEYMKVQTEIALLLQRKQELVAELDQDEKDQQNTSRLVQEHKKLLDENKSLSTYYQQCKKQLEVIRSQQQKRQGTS
UniProt P14174, sequence (P14174 whole entry, looked up): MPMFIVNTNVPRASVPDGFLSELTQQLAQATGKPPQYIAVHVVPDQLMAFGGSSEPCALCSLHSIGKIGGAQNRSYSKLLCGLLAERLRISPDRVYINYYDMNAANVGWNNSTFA
UniProt P49006, sequence (P49006 whole entry, looked up): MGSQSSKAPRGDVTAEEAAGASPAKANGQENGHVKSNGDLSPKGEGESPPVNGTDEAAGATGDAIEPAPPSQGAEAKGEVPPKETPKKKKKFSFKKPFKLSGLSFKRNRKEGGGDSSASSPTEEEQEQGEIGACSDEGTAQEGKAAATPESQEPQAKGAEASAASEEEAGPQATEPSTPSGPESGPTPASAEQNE

Target	log2 fold change [1]	log2 fold change [2]	log2 fold change [3]	log2 fold change [4]	log2 fold change [5]	log2 fold change [6]	log2 fold change [7]	log2 fold change [8]	log2 fold change [9]	log2 fold change [10]	log2 fold change [11]	log2 fold change [12]	log2 fold change [13]	log2 fold change [14]	log2 fold change [15]	log2 fold change [16]	log2 fold change [17]	log2 fold change [18]	log2 fold change [19]	log2 fold change [20]
KEAP1 (UniProt Q14145)	-0.024	0.032	0.005	-0.009	0.038	0.054	0.101	0.004	0.034	0.082	-0.026	-0.357 (active)	-0.034	-0.024	-0.017	0.019	0.033	0.024	0.056	0.053
ITM2B (UniProt Q9Y287)	0.01	-0.052	0.036	-0.046	-0.05	-0.101	-0.016	-0.482	0.001	0.076	-0.022	0.182	-0.112	0.028	0.001		-0.036	0.057	-0.197	
LARP1 (UniProt Q6PKG0)	0.01	0.032	-0.035	0.029	0.142	-0.033	-0.03	0.046	0.012	-0.006	0.098	0.071	0.047	-0.034	0.061	0.016	-0.054	0.014	0.131	0.025
MAN2B2 (UniProt Q9Y2E5)	0.017	0.049	0.033	-0.056	-0.062	-0.105	-0.17	0.139	0.014	0.041	-0.445 (active)	-0.704 (active)	-0.005	-0.002	0		-0.019	-0.052	0.013	
MICOS13 (UniProt Q5XKP0)	0.041	-0.06	0.056	0.065	-0.065	0.018	0.077	-0.069	0.027	0.034	-0.132	-0.181	0.025	0.023	-0.023	-0.043	0.026	0.011	-0.044	-0.579 (active)
MAP3K7 (UniProt O43318)	-0.008	-0.039	0.041	0.019	0.027	0.042	0.074	0.008	0.093	0.079	-0.015	-0.369 (active)	-0.008	0.018	0.032	0.043	0.046	0.079	0.079	-0.093
MIEN1 (UniProt Q9BRT3)	-0.011	-0.029	0.036	-0.054	-0.002	0.081	0.073	0.016	0	0.132	0.055	-0.047	-0.02	0.008	0.045	0.029	0.181	-0.007	0.008	0.284 (active)
KIF1B isoform 4 (UniProt O60333)	-0.07	0.058	0.008	0.024	0.024	0.002	0.043	0.018	0.122	0.073	-0.042	-0.11	0.052	0.039	-0.015	-0.005	0.123	0.059	-0.001	-0.299 (active)
MARCKSL1 (UniProt P49006)	0.039	0.011	-0.111	0.032	-0.127	0.005	-0.125	0.005	0.041	0.034	-0.055	0.038	0.021	-0.055	0.02	-0.015	-0.044	0.012	-0.08	0.147
IL27RA (UniProt Q6UWB1)	-0.048	-0.048	-0.006	-0.018	0.027	-0.025	-0.091	-0.008	0.006	0.011	-0.12	-0.298	-0.049	-0.178	-0.066		-0.098	-0.093	-0.219	
LARP4 isoform 4 (UniProt Q71RC2)	0.066	0.005	-0.041	-0.002	0.251	-0.017	0.018	0.054	0.04	-0.053	-0.016	-0.351	0.117	-0.107	0.005	0.07	0.009	0.018	0.137	-0.252
IGFBP2 (UniProt P18065)	-0.154	0.173	0.201	0.349	0.106	0.262	-0.003	-0.409	0.056	0.012	-0.319	-0.614	-0.167	-0.707	-0.275	0.158	0.003	0.083	0.323	-0.638
LMNB1 (UniProt P20700)	-0.019	0.027	-0.046	-0.012	-0.045	0.1	0.065	-0.029	0.002	0.021	-0.045	-0.308 (active)	0.023	0.037	-0.021	0.115	0.034	-0.049	-0.034	0.026
MIF (UniProt P14174)	0.056	-0.014	0.056	0.098	-0.29	-0.009	-0.047	-0.076	-0.113	-0.009	0.025	0.021	-0.096	0.454 (active)	0.015	0.081	0.025	-0.012	-0.038	0.211
KIFBP (UniProt Q96EK5)	0.019	0.034	0.052	0.027	-0.107	0.067	0.093	-0.013	-0.004	0.022	-0.007	-0.333 (active)	0.11	-0.035	-0.036	0.017	0.038	0.11	0.095	-0.046
MARCKS (UniProt P29966)	-0.001	-0.066	0.01	0.072	-0.104	0.047	-0.004	0.252	-0.096	0.005	0.035	-0.027	-0.091	-0.044	0	0.268 (active)	-0.043	0.03	-0.014	0.089
